Reference: PubChem BioAssay AID933 (National Center for Advancing Translational Sciences (NCATS), 2009)
Inconclusive results are not listed. Activity calls are given as the source filed them. Calls come from the whole dose curve; as a rule, active = well fitted activation curve with a large enough effect in the signal ratio, with a control signal flat; inconclusive = small, poorly fitted or top-dose-only effect, or a change in a side signal; inactive = flat fitted curve, though single readings scatter; the % refers to the signal ratio.

Target: Thyrotropin receptor (Homo sapiens) (UniProt P16473)
Assay: Secondary Concentration-Response Assay for Agonists of the Thyroid Stimulating Hormone Receptor: HTRF Activity Detection; for activation: % of control where 0% means no effect
Details: HEK293-TSHR cells, cAMP HTRF ratio, 30 min; series mostly up to 91.7 µM; activation: at the top concentration
Summary of the method: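 cAMP accumulation was detected by antibody-based HTRF, excitation 330 nm, emissions 615 and 660 nm. Compounds acted for 30 min at room temperature on stably TSHR-transfected HEK 293 cells, with phosphodiesterase inhibitor RO 20-1724 (100 uM) in the medium.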
Potency is the fitted concentration of half-maximal effect.

Thyrotropin receptor (Homo sapiens), sequence (P16473 whole entry, looked up): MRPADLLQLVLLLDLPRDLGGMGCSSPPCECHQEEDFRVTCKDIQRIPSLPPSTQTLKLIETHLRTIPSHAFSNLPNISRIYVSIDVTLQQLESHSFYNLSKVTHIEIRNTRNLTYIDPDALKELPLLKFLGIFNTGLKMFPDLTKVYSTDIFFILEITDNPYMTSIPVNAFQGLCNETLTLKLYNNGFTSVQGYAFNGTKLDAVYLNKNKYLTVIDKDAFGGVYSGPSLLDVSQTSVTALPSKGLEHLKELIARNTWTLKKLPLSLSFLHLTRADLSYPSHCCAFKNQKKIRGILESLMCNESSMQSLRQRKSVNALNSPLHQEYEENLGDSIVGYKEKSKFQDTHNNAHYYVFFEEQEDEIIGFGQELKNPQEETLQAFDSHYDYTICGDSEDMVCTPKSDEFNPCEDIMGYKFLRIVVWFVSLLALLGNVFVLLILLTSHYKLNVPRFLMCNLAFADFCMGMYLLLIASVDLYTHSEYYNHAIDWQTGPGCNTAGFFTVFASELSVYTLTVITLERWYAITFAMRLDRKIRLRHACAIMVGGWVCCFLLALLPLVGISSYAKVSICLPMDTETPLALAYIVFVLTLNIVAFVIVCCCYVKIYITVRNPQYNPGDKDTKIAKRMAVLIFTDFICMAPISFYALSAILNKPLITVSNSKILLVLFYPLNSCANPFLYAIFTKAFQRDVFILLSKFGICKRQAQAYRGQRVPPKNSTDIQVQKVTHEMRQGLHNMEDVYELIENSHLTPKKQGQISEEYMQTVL

SMILES	activation	Potency
COc1ccc(-c2nc3ccc(NC(=O)COC(C)=O)cc3c(=O)n2Cc2ccccc2)cc1COc1ccc(NC(C)=O)cc1	16.2% (inactive)	–
O=C1c2ccccc2NC(c2ccccc2OCc2ccccc2)N1Cc1ccco1 (stereo unspecified)	1.72% (inactive)	–
CC(=O)Nc1ccc(C2Nc3ccccc3C(=O)N2C2CCCCC2)cc1 (stereo unspecified)	0.608% (inactive)	–
CCOC(=O)CCc1c(C)nc2c(c(C)nn2C(C)(C)C)c1C	0.0158% [at 0.00035 µM] (inactive)	–
COc1ccc(C2Nc3ccccc3C(=O)N2c2cccc3ccccc23)cc1COc1c(C)cccc1C (stereo unspecified)	1.6% (inactive)	–
COc1ccc(-c2nc3ccc(NC(C)=O)cc3c(=O)n2Cc2ccccc2)cc1COc1ccc(NC(C)=O)cc1	19.5% (inactive)	–
COc1ccc(C2Nc3ccc(NC(=O)COC(C)=O)cc3C(=O)N2Cc2ccccc2)cc1COc1ccc(NC(C)=O)cc1 (stereo unspecified)	–	8.91 µM (active)
CCOc1cc(C2Nc3ccccc3C(=O)N2c2ccccc2)c(Br)cc1OCC(=O)O (stereo unspecified)	1.1% (inactive)	–
COc1ccc(C2Nc3ccccc3C(=O)N2c2ccccc2)cc1Cn1cc([N+](=O)[O-])cn1 (stereo unspecified)	0.747% (inactive)	–
O=C1c2ccccc2NC(c2ccc3c(c2)OCO3)N1Cc1ccco1 (stereo unspecified)	1.3% (inactive)	–
O=C(COC(=O)C1c2ccccc2Oc2ccccc21)Nc1ccc2c(c1)OCO2	0.151% [at 0.00035 µM] (inactive)	–
COc1ccc(CN(Cc2ccccc2)C(=O)C2CC2)cc1COc1ccc(NC(C)=O)cc1	–	15.8 µM (active)
COc1ccc(C2Nc3ccccc3C(=O)N2c2ccccc2)cc1COc1ccc(NC(C)=O)cc1 (stereo unspecified)	6.51% (inactive)	–
Oc1ccccc1Cn1c(-c2ccccc2O)nc2ccccc21	-0.344% [at 0.00035 µM] (inactive)	–
O=C(CN(Cc1ccc(F)cc1)S(=O)(=O)c1ccccc1)N1CCCCC1	0.34% [at 0.00035 µM] (inactive)	–
CC(C)CC(=O)Nc1cccc(-c2cn3ccsc3n2)c1	0.105% [at 0.00035 µM] (inactive)	–
O=C1C2C3CCCC3=C3CCCC3C2C(=O)N1c1ccccc1Cl (stereo unspecified)	0.928% (inactive)	–
COc1ccc(/C=N/O)cc1COc1ccc(NC(C)=O)cc1	0.871% (inactive)	–

SMILES	activation	Potency
COc1cccc(C(c2nnnn2Cc2ccccc2)N2CCN(C(=O)c3ccco3)CC2)c1OC (stereo unspecified)	0.497% [at 0.00035 µM] (inactive)	–
O=C1c2ccccc2NC(c2ccccc2)N1c1ccc(O)cc1 (stereo unspecified)	1.31% (inactive)	–
COc1ccc(C2Nc3ccccc3C(=O)N2Cc2ccco2)cc1COc1ccc([N+](=O)[O-])c(C)c1 (stereo unspecified)	1.82% (inactive)	–
CCOc1cc(C2Nc3ccccc3C(=O)N2Cc2ccco2)ccc1O (stereo unspecified)	2.52% (inactive)	–
COc1ccc(-c2nc3ccccc3c(=O)n2Cc2ccccc2)cc1OCc1ccc(NC(C)=O)cc1	2.33% (inactive)	–
COc1ccc(C2Nc3ccccc3C(=O)N2Cc2ccco2)cc1CN1C(=O)c2ccccc2C1=O (stereo unspecified)	–	inactive
O=C(CN(c1ccc2c(c1)OCCO2)S(=O)(=O)c1ccccc1)NCc1ccco1	-0.333% [at 0.00035 µM] (inactive)	–
COc1ccc(C2Nc3ccccc3C(=O)N2Cc2ccccc2)cc1COc1cccc(C(F)(F)F)c1 (stereo unspecified)	6.58% (inactive)	–
COc1ccc(C2Nc3ccccc3C(=O)N2Cc2ccccc2)cc1COc1ccccn1 (stereo unspecified)	1.5% (inactive)	–
O=C1C2C3CCCC3=C3CCCC3C2C(=O)N1c1ccc(F)cc1 (stereo unspecified)	3.38% (inactive)	–
COc1cc(C2Nc3ccccc3C(=O)N2Cc2ccco2)cc(OC)c1OC (stereo unspecified)	2.24% (inactive)	–
CC(=O)Nc1ccc(OCc2cccc(C3Nc4ccccc4C(=O)N3Cc3ccco3)c2)cc1 (stereo unspecified)	6.27% (inactive)	–
COc1ccc(O)c(-c2nc3ccccc3c(=O)n2Cc2ccccc2)c1	10.9% (inactive)	–
COc1cc(OC)c(C(=O)N(Cc2ccco2)Cc2cccs2)cc1OC	1.09% (inactive)	–
CC1CCN(S(=O)(=O)c2cccc(C(=O)Nc3ccccn3)c2)CC1	0.1% [at 0.00035 µM] (inactive)	–
CCOc1cc(C2Nc3ccccc3C(=O)N2Cc2ccco2)ccc1OCc1ccccc1Cl (stereo unspecified)	0.379% (inactive)	–
COc1ccc(C2Nc3ccccc3C(=O)N2Cc2ccccc2OC)cc1COc1ccc(NC(C)=O)cc1 (stereo unspecified)	17.2% (inactive)	–
COc1ccc(C(=O)N(Cc2ccco2)Cc2cccs2)cc1	4.57% (inactive)	–
